{
  "source": "PubChem BioAssay (NCI)",
  "note": "The panel holds about 83,000 compounds, 20% with a hit somewhere; the sample as a whole holds those more often.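 Single-concentration screen, 48 h exposure, 96-well plates. Endpoint: percent growth. Below 10 = active.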 Activity calls are given as the source filed them.",
  "data": [
    {"tested_on": "RPMI-8226 leukemia", "assay": "NCI-60 one-dose screen, 48 h (100 = growth as untreated, 0 = no growth, -100 = all killed)", "conditions": "10 µM unless noted", "method": "Growth inhibition of the RPMI-8226 human tumor cell line is measured as a screen for anti-cancer activity. Cells are grown in 96 well plates and exposed to the test compound for 48 hours. Compounds are tested at a single concentration, which is 10^-5 M for most compounds. The reported endpoint is percent growth (GI% or GIPRCNT), where numbers from 0 - 100% represent growth inhibition, and numbers from -100% - 0 represent cell death. For example, a value of 40 represents 60% growth inhibition. A value of 0 means no net growth occurred over the course of the experiment. A value of -40 indicates 40% of cells at the beginning of the experiment died by the end of the experiment. A value of -100 means all cells are dead at the end of the experiment.\nNCI-60 Human Tumor Cell Lines Screen was performed using the standard one-dose NCI protocol, which is described in more detail at https://dtp.cancer.gov/discovery_development/nci-60/default.htm.\nCompounds with GIPRCNT values below 10 were considered active. Activity score was based on GIPRCNT using the following formula: […]\nScore is 0 for GIPRCNT values of 100 or above, 50 for GIPRCNT values of 0, and 100 for GIPRCNT values of -100.", "values": [
      {"smiles": "C/C(CC1(O)C(=O)Nc2ccccc21)=N\\O", "note": "(stereo not given)", "growth": "100% (inactive)"},
      {"smiles": "O=C(N/N=C\\c1ccc([N+](=O)[O-])cc1)c1ccc2nc(-c3ccc(Br)cc3)[nH]c2c1", "growth": "6.03% (active)"},
      {"smiles": "CN1CCN(c2ccc(Nc3nc(NCCNC(=O)c4ccccc4)c4sccc4n3)cc2)CC1", "growth": "33.4% (inactive)"},
      {"smiles": "CCNCCOc1ccc(/C(=C(/CC)c2ccc(Cl)cc2)c2ccc(OCCCN(C)C)cc2)cc1", "growth": "-36.2% (active)"},
      {"smiles": "CC(C)(C)OC(=O)Nc1ccc(-c2cccc(Oc3ccc4nnc(Cl)n4n3)c2)cc1", "growth": "43.2% (inactive)"},
      {"smiles": "O=C1[C@@H]2Cc3c([nH]c4ccccc34)[C@@H](c3ccc(Cl)cc3)N2C(=O)CN1C1CCN(Cc2ccccc2)CC1", "growth": "18.9% (inactive)"},
      {"smiles": "CC1CC(=O)C2=C(C1)Nc1ccc(Br)cc1CC2c1c[nH]c2ccc(Br)cc12", "note": "(stereo not given)", "growth": "42.8% (inactive)"},
      {"smiles": "Cc1csc(/N=C(N)/N=C(\\N)c2cccc(C#N)c2)n1", "growth": "87.8% (inactive)"},
      {"smiles": "NS(=O)(=O)c1nnc(/N=C/c2c(O)[nH]c3ccccc23)s1", "growth": "109% (inactive)"},
      {"smiles": "NS(=O)(=O)c1ccc(Nc2nc(Nc3ccccc3)nc(N3N=C(c4ccc(Cl)cc4)CC3c3ccc(Cl)cc3)n2)cc1", "note": "(stereo not given)", "growth": "37.1% (inactive)"},
      {"smiles": "CCOC(=O)c1c(NC(=O)c2ccc(C(F)(F)F)cc2)sc2c(CN3CCN(C)CC3)c(O)ccc12", "growth": "-42% (active)"},
      {"smiles": "CC1=C(C)C(=O)C(Nc2cccc(C(=O)OC(C)(C)C)c2)=C(Cl)C1=O", "growth": "10.3% (inactive)"},
      {"smiles": "Cc1ccc(NC(=O)/C=C/c2ccc(OCCCOc3ccc4c(C)cc(=O)oc4c3)cc2)cc1", "growth": "90.1% (inactive)"},
      {"smiles": "CCOC(=O)c1ccc(NC2=CC(=O)C(C)=C(C)C2=O)cc1", "growth": "66.1% (inactive)"},
      {"smiles": "Fc1ccc2nc(-c3cnn4cccnc34)sc2c1", "growth": "87.6% (inactive)"},
      {"smiles": "COc1ccccc1N1CCN(C2=C(Cl)C(=O)c3ncccc3C2=O)CC1", "growth": "79.4% (inactive)"},
      {"smiles": "CN(C)S(=O)(=O)c1ccc(-c2nc(C(Cl)Cl)nc3cc(-c4ccc(F)cc4)nn23)cc1", "growth": "7.75% (active)"},
      {"smiles": "CCc1nnc(NC(=O)c2cc(-c3ccc(Cl)cc3Cl)oc2C)s1", "growth": "87.7% (inactive)"},
      {"smiles": "CCCCSC1=C(Cl)CN(c2ccc(Cl)cc2)C1=O", "growth": "31.7% (inactive)"},
      {"smiles": "CS(=O)(=O)c1ccc(/C(=N/N=C(N)N)c2ccc(Cl)cc2)cc1", "growth": "101% (inactive)"},
      {"smiles": "C#CCOc1ccc(/C=N/Nc2nc(-c3ccc(OC)cc3)cs2)cc1", "growth": "53.3% (inactive)"},
      {"smiles": "C=C(C)[C@@H]1CC[C@]2(COP(=O)(OCC)OCC)CC[C@]3(C)[C@H](CC[C@@H]4[C@@]5(C)CC[C@H](OP(=O)(OCC)OCC)C(C)(C)[C@@H]5CC[C@]43C)[C@@H]12", "growth": "-18.1% (active)"},
      {"smiles": "CCc1cc2c(cc1Cl)nc1c(=O)[nH]c(=O)nc-1n2CCOCC(C)C", "growth": "66.6% (inactive)"},
      {"smiles": "C#C[C@]1(O)CC[C@H]2[C@@H]3CC=C4c5sc(Nc6cc(C)cc(C)c6)nc5CC[C@]4(C)[C@H]3CC[C@@]21C", "growth": "-27.3% (active)"},
      {"smiles": "Cc1ccc2c(n1)C(=O)C(Cl)=C(Nc1ccc(C(=O)OC(C)(C)C)cc1)C2=O", "growth": "-0.459% [9.25 µM] (active)"},
      {"smiles": "C#C[C@]1(O)CC[C@H]2[C@@H]3CC=C4c5sc(Nc6ccc(C)cn6)nc5CC[C@]4(C)[C@H]3CC[C@@]21C", "growth": "-32% (active)"},
      {"smiles": "CN1CCN(c2ccc(Nc3nc(NCCCNS(=O)(=O)c4ccc(C(F)(F)F)cc4)c4sccc4n3)cc2)CC1", "growth": "-9.61% (active)"},
      {"smiles": "COc1ccc(NC(=O)CCCCCCNC(=O)C(O)(O)C(F)(F)F)cc1", "growth": "25.1% (inactive)"},
      {"smiles": "CN1CCN(Cc2ccc(NC(=O)c3cncc(C#Cc4cnc5ccc(OCCCS(C)(=O)=O)nn45)c3)cc2C(F)(F)F)CC1", "growth": "-3.99% (active)"},
      {"smiles": "N#Cc1cccc(-c2cc(-c3ccc4c(c3)OCCO4)[nH]n2)c1", "growth": "18.3% (inactive)"},
      {"smiles": "Cn1cc(-c2nn3cc(-c4ccncc4)nc3s2)c2cc(Br)ccc21", "growth": "15.2% (inactive)"},
      {"smiles": "CC(=C(c1ccc(OCCN2CCCC2)cc1)c1ccc(OCCN2CCCC2)cc1)c1ccc(Cl)cc1", "growth": "-54.8% (active)"},
      {"smiles": "COc1cc(C(=O)c2cc(C(C)=O)c3cccc(C)n23)cc(OC)c1OC", "growth": "51.2% (inactive)"},
      {"smiles": "C#CCN(C)CCCOc1ccc(NC(=O)CCCCCCCCC(=O)NO)cc1Cl", "growth": "40.2% (inactive)"},
      {"smiles": "Nc1ncc(-c2ccc3ncnc(NCc4ccccc4)c3c2)cn1", "growth": "31.5% (inactive)"},
      {"smiles": "Cn1cc(-c2cc3ncnc(Nc4ccc(CC(=O)Nc5nc(C(C)(C)C)cs5)cc4)c3s2)cn1", "growth": "38.8% (inactive)"},
      {"smiles": "N#Cc1cnc2ccc(-c3cnc4n[nH]nc4c3)cc2c1N1CCc2cc(F)c(Cl)cc21", "growth": "15.8% (inactive)"},
      {"smiles": "Cc1cc2nc3c4cc(C#N)ccc4n(CCN(C)C)c3nc2cc1C", "growth": "-17.7% (active)"},
      {"smiles": "CN(C)CC(=O)Nc1nc(-c2cccc(NS(=O)(=O)c3cccc4c(N(C)C)cccc34)c2)cs1", "growth": "60.6% (inactive)"},
      {"smiles": "COc1ccc([C@@H]2C(=O)N(c3cc(OC)c(OC)c(OC)c3)[C@H]2c2ccc(OC)c(O)c2)cc1", "growth": "13.1% (inactive)"}
    ]}
  ]
}
